# Reference: PubChem BioAssay (Tox21)
# Several values for one entry are separate records, joined by “and”; a condition that tells them apart may be missing. Equal values may be shown once. Values without a mark were called inactive. Records with an inconclusive call do not appear. Where a call stands in place of a potency, no number is given. Activity calls are given as the source filed them. Unless noted, calls come from the whole dose curve; as a rule, active = well fitted curve in the direction sought with a large enough effect in the repeat runs; inconclusive = weak or mixed curves; inactive = no such curve, though single readings can be large; an effect the other way counts as inactive or inconclusive.
# Key:
# [1] = target: Progesterone receptor (Homo sapiens) (UniProt P06401); assay: qHTS assay to identify small molecule antagonists of the progesterone receptor (PR) signaling pathway (AID 1346795; active = well fitted inhibition curve with a large enough effect in the signal ratio in the repeat runs, not every such curve was filed as active; the % refers to the signal ratio; note: potency is the fitted concentration of half-maximal effect)
# Sequence of Progesterone receptor (Homo sapiens) (P06401 whole entry, looked up): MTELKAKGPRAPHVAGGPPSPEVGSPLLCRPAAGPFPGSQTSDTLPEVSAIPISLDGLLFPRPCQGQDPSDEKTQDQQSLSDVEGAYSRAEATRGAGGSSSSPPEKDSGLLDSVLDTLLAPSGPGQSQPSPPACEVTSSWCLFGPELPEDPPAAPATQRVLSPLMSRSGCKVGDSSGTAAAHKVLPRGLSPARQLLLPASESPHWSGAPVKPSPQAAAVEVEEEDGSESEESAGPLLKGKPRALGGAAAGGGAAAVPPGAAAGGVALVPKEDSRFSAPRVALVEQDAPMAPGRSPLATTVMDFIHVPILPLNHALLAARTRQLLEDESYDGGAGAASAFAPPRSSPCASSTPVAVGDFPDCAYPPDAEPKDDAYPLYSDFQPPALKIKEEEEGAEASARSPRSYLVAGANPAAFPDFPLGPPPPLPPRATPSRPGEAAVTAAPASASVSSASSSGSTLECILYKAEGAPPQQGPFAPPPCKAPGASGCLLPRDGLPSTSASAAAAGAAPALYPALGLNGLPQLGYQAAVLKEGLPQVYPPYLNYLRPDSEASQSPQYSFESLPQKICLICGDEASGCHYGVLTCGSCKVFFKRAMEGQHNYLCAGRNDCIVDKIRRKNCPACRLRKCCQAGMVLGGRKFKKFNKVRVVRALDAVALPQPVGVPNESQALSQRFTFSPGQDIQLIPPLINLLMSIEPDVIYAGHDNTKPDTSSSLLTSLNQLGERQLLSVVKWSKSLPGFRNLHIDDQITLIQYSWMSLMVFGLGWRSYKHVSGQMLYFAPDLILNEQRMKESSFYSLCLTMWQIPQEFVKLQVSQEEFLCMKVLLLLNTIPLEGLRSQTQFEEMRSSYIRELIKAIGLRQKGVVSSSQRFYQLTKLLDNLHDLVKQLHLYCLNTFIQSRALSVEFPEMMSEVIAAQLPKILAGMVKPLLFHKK
# Outline: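 PR-UAS-bla HEK293T cells carrying a UAS-driven beta-lactamase reporter were plated in medium with 2% charcoal-stripped FBS and rested 6 hr at 37C. Compounds were added with 1 nM R5020 (final) for 16 hr, then FRET substrate loaded 2 hr at room temperature.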
# [2] = qHTS assay to identify small molecule antagonists of the TGF-beta/Smad signaling pathway - cell viability counter screen (AID 1346824); note: nearly all actives have a fitted effect of over 50% in size
# Outline: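 SBE-bla HEK 293T cells were plated overnight at 37 C, then given compounds in DMSO plus TGF-beta1 (added as 0.25 ng/mL solution) for 5 hr. After the bla read, CellTiter-Glo was added to the same wells and luminescence read after 30 min at room temperature.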
# [3] = qHTS assay to identify small molecule agonists of the TGF-beta/Smad signaling pathway - cell viability counter screen (AID 1346829); note: top concentration of the series differs between compounds; nearly all actives have a fitted effect of over 45% in size
# Outline: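 Same-well cytotoxicity: CellTiter-Glo added after the 2 hr room-temperature beta-lactamase substrate step, luminescence measured 30 min later; cells had 5 hr of compound at 37 C.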
# [4] = qHTS assay to identify small molecule agonists of the TGF-beta/Smad signaling pathway (AID 1346859; active = well fitted activation curve with a large enough effect in the signal ratio in the repeat runs, not every such curve was filed as active; the % refers to the signal ratio; note: series mostly up to about 77 µM)
# Outline: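 HEK 293T cells stably carrying a beta-lactamase reporter driven by the Smad binding element were seeded overnight, exposed to DMSO-dissolved compounds for 5 hr at 37 C, 5% CO2, then loaded with FRET substrate for 2 hr at room temperature.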
# [5] = target: Thyrotropin-releasing hormone receptor (Homo sapiens) (UniProt P34981); assay: qHTS assay to identify small molecule antagonists of the thyrotropin-releasing hormone receptor (TRHR) signaling pathway (AID 1346877; active = well fitted inhibition curve with a large enough effect in the repeat runs, not every such curve was filed as active; note: series mostly up to about 51 µM)
# Sequence of Thyrotropin-releasing hormone receptor (Homo sapiens) (P34981 whole entry, looked up): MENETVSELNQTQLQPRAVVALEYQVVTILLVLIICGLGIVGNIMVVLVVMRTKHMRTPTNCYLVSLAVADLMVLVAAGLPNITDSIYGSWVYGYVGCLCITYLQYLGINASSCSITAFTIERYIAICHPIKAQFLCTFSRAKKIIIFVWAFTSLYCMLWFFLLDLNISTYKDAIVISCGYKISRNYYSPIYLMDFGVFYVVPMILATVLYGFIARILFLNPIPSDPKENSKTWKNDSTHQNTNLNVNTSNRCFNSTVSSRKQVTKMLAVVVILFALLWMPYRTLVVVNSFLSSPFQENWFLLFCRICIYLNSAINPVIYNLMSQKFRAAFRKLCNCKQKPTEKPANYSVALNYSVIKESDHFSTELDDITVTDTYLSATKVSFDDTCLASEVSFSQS
# Outline: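 Antagonism is measured as suppression of the calcium response to 1 nM TRH in TRHR-HEK293 cells that have been dye-loaded for 2 h at 37 °C after overnight plating. Each compound is tested at 15 concentrations in triplicate.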
# [6] = target: Thyrotropin-releasing hormone receptor (Homo sapiens) (UniProt P34981); assay: qHTS assay to identify small molecule agonists of the thyrotropin-releasing hormone receptor (TRHR) signaling pathway (AID 1346891; calls by dose curve; note: series mostly up to about 58 µM)
# Outline: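 TRHR-expressing HEK293 cells were plated 18 h at 37 °C/5% CO2, loaded with calcium dye 2 h at 37 °C, then given compound in DMSO; fluorescence was read kinetically for 3 min at 1 s intervals.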
# [7] = Human pregnane X receptor (PXR) small molecule agonists, qHTS cell viability counter screen (AID 1346977); note: nearly all actives have a fitted effect of over 50% in size; note: potency is the fitted concentration of half-maximal effect
# Outline: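 PXR-Luc HepG2 cells in medium with 5% charcoal-stripped FBS were pre-incubated 5hr, then exposed to compounds for 24hr at 37C. Viability was read in the same wells by CellTiter-Fluor fluorescence, reagent added after 23hr with a 1hr incubation.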
# [8] = Caspase-3/7 induction in HepG2 cells by small molecules, qHTS assay (AID 1346978); note: nearly all actives have a fitted effect of over 15% in size; note: potency is the fitted concentration of half-maximal effect
# Outline: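 Wild-type HepG2 cells (2,000/well) were settled 5 h at 37 C, 5% CO2, then exposed to compounds in DMSO for 17 h. Caspase-3/7 activity was read by luminescence 30 min after adding Caspase-Glo 3/7 reagent at room temperature.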
# [9] = qHTS assay to identify small molecule agonists of the progesterone receptor (PR) signaling pathway - cell viability counter screen (AID 1346799; calls by dose curve; note: nearly all actives have a fitted effect of over 45% in size; note: potency is the fitted concentration of half-maximal effect)
# Outline: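 PR-UAS-bla HEK293T cells, 3,000 per well in medium with 2% charcoal-stripped FBS, were preincubated 6 hr at 37C, then exposed to compounds for 16 hr; viability was read as CellTiter-Glo luminescence after 30 min at room temperature.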
# [10] = qHTS assay to identify small molecule antagonists of the progesterone receptor (PR) signaling pathway - cell viability counter screen (AID 1346798); note: nearly all actives have a fitted effect of over 50% in size; note: potency is the fitted concentration of half-maximal effect
# Outline: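 PR-UAS-bla HEK293T cells in medium with 2% charcoal-stripped FBS were treated with compounds plus R5020 for 16 hr at 37C. Cell viability was then read by CellTiter-Glo luminescence after 30 min at room temperature in the same wells.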
Structure (SMILES),Potency [1],Potency [2],Potency [3],Potency [4],Potency [5],outcome [6],Potency [7],Potency [8],Potency [9],Potency [10]
Cc1c(N)cccc1C(F)(F)F,inactive,inactive,inactive,inactive,inactive,inactive,inactive,inactive,,
O=c1[nH]c(=O)n([C@H]2C[C@H](O)[C@@H](CO)O2)cc1F,inactive,inactive,inactive,,inactive,inactive,inactive,,inactive,
Cc1ccc(C(=O)O)cc1,inactive,,inactive,inactive,inactive,inactive,inactive,inactive,inactive,
CCC(C)n1ncn(-c2ccc(N3CCN(c4ccc(OC[C@H]5CO[C@](Cn6cncn6)(c6ccc(Cl)cc6Cl)O5)cc4)CC3)cc2)c1=O (stereo partly drawn),inactive,inactive,inactive,,inactive,inactive,,,,
OC12N=C(c3ccccc3)SC1Cc1cc(Cl)ccc12 (stereo not drawn),43.3 µM (active),inactive,inactive,inactive,,,,inactive,,
CC(C)OC(=O)C(O)(CC(=O)O)CC(=O)O,inactive,,inactive,inactive,inactive,inactive,inactive,inactive,inactive,
c1cnccn1,inactive,inactive,inactive,,inactive,inactive,inactive,inactive,inactive,
CCCCCCCCCCCC(=O)OCC(C)OC(=O)CCCCC(=O)O (stereo not drawn),inactive,,inactive,inactive,inactive,inactive,inactive,inactive,inactive,
Cc1ccc(O)c(N)c1,,inactive,inactive,inactive,inactive,inactive,,inactive,,inactive
Nc1nc(-c2ccccc2)cs1,,inactive,inactive,inactive,inactive,inactive,inactive,inactive,inactive,inactive
COc1cccc2c1C(=O)c1c(O)c3c(c(O)c1C2=O)C[C@@](O)(C(C)=O)C[C@@H]3O[C@H]1C[C@H](N)[C@H](O)[C@H](C)O1,,inactive,inactive,,inactive,inactive,1.09 µM (active) and 2.66 µM (active),1.38 µM (active) and 1.33 µM (active),inactive,inactive
CN1CCC[C@@H]1CCO[C@](C)(c1ccccc1)c1ccc(Cl)cc1,,,inactive,inactive,inactive,inactive,21.1 µM (active),,8.41 µM (active),21.1 µM (active)
